High-throughput results: PubChem BioAssay, several laboratories
In the library only some 0.98% were active in any assay of this set; here they are far more common.
SDO1 yeast rescue = compounds rescuing growth of sdo1-depleted yeast, bone marrow failure model; hit rate 0.21% among 140,000; S. cerevisiae sdo1-depleted JHY4D growth rescue, OD600 30 h; stronger effect = higher value; pdr5 snq2 efflux-pump mutant strain; z-score at 10 µM;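 active means z-score above 3 at both the 24 hr and the 30 hr optical density reads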;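 further: z-score against mean and SD of all compound wells on the same plate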
MRP resist rev = compounds reversing MRP-mediated drug resistance; AID 602; differential viability (reversal), % at 10 µM; hit rate 0.04% among 85,000; H69AR cells + 2 uM doxorubicin, CellTiter-Glo, 72 h;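 active means viability drop by adding the cancer drug above about 55%, with treated viability meeting a 40% cutoff, limit read from the data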;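 further: viability without doxorubicin minus viability with 2 µM doxorubicin for each compound; larger differential means the compound sensitizes cells more to doxorubicin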
Candida biofilm = kills Candida albicans biofilms. AID 834. inhibition, % at 6 µM. C. albicans biofilm + clotrimazole, Alamar Blue. hit rate 0.14% among 85,000;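 active means inhibition above 20%; inactive means inhibition below 20%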;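 further: preformed 24 hr biofilms exposed to compound for 48 hr; 0% = biofilm without compound and 100% = blank killed by clotrimazole plus chlorhexidine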
MRP-1 activ = MRP-1 activation | H69AR cells + doxorubicin, viability rescue, CellTiter-Glo | viability increase, % at 10 µM | hit rate 0.61% among 140,000 | AID 799;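 active means viability gain under doxorubicin at or above a set limit, the compound median plus 3 SD, cut at about 4.7% in these data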;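 further: MRP-1 overexpressing cells given doxorubicin 25 µM after compound pretreatment; 18-22 h compound pretreatment then 72 h with doxorubicin before readout; 0% = doxorubicin-only wells and 100% = vehicle-treated cells without doxorubicin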
Active calls of the source: *; x = not tested or not shown.

SMILES | SDO1 yeast rescue | MRP resist rev | Candida biofilm | MRP-1 activ
Oc1c(C=C2N=c3ccccc3=N2)sc(=S)n1C1CCCC1 | -1.3 | x | x | -4
Cc1cc(C(=O)N/N=C/c2cc(Br)ccc2OC(=O)c2ccccc2)n[nH]1 | 1.1 | x | x | 9.4*
COc1ccc(OC)c2[nH]c(=O)c(CCNC(=O)c3ccc(Br)o3)cc12 | 0.87 | -4 | 4 | 4.7*
CCc1sc(NC(=O)c2cc3ccccc3oc2=O)nc1-c1cccs1 | -0.24 | x | x | -1
NNC(=O)CNC(c1ccccc1)c1cc(Br)ccc1NC(=O)c1cccc(Cl)c1 (centres undefined) | -0.19 | x | x | 11*
Cn1cc(S(=O)(=O)CC(=O)Nc2ccc3c(c2)OCCO3)c2ccccc21 | 0.89 | -2 | 23* | 0
C=CCN(C(=O)Nc1ccc(Cl)cc1)C1CC(=O)N(c2ccc(OC)cc2)C1=O (centres undefined) | -0.6 | 1 | 6 | 6.6*
COc1ccc(NS(=O)(=O)c2cc(NC(=O)CNC(=O)c3ccc(C)s3)ccc2Cl)cc1 | 0.95 | x | x | 14*
O=C(CC1SC(=O)N(Cc2ccccc2)C1=O)Nc1nccs1 (centres undefined) | 0.04 | x | x | 12*
N=C(N)SCc1nc2ccccn2c1Br | 0.36 | x | x | 7.9*
CC(C)(C)NC(NC(=O)Cc1ccccc1)C(Cl)(Cl)Cl (centres undefined) | 0.37 | x | x | 5.3*
COc1cccc(C2C(C(=O)Nc3nc4ccccc4s3)=C(C)NC3=C2C(=O)CC(C)(C)C3)c1OC (centres undefined) | -0.94 | x | x | 7.9*
Cc1cccc(-n2ncc3c(NCc4ccc5c(c4)OCO5)ncnc32)c1 | -1.8 | 0 | 11 | 1
COC(=O)C1=C(C)Nc2sc(C(N)=O)c(N)c2C1c1ccncc1 (centres undefined) | 1.2 | x | x | -1
Cn1nc(OC(=O)Nc2cccc(Cl)c2)cc1C(F)(F)F | -1.1 | -1 | -2 | 1
Cc1ccc(Cn2c(SCC(=O)N/N=C/c3ccc(C)o3)nc3ccccc32)cc1 | -1.1 | x | x | 4.7*
CC1=C(C(=O)OCC(C)C)C(c2ccsc2)C2=C(CCCC2=O)N1 (centres undefined) | 0.5 | x | x | -2
Cc1ccc(NC(=O)C(=O)c2c(-c3ccccc3)cc3ccccn23)cc1S(=O)(=O)N1CCOCC1 | -0.47 | 13 | 4 | 4.8*
O=C(Cc1ccccc1)Nc1ccc(NC(=O)c2cccs2)c(Cl)c1 | -0.81 | x | x | 2
O=C1NC(=O)C2(COC3(CCCC3)OC2)S1 | 1 | -1 | -1 | 4.8*
COP(=O)(OC)c1nc(-c2ccccc2)oc1NCc1ccccc1 | 0.31 | x | x | -2
CC(=O)/C(C#N)=C1\NC(=O)C(Cc2ccc(C)c(C)c2)S1 (centres undefined) | 0.23 | 11 | 7 | 8.8*
COc1ccc(C(=O)NCc2ccc3c(c2)OCO3)cc1S(=O)(=O)NCc1ccc(Cl)cc1 | 0.28 | x | x | 1
CC(C)C(C)(C#N)NC(=O)CSc1nnc(C(F)(F)F)n1C (centres undefined) | 0.12 | 1 | -2 | -1
Cc1ccccc1Cn1nc(C)c(NC(=O)c2noc3c2CC(C(C)(C)C)CC3)c1C (centres undefined) | -0.43 | -7 | 4 | 3
SMILES | SDO1 yeast rescue | MRP resist rev | Candida biofilm | MRP-1 activ
CCOC(=O)C1=C(C)N=c2s/c(=C\c3ccc(OC(C)=O)cc3)c(=O)n2C1/C=C/c1ccccc1 (centres undefined) | -1 | x | x | 6.7*
Cc1ccc(S(=O)(=O)C/N=C(/NC(=S)N(c2ccccc2)c2ccccc2)c2ccccc2)cc1 | 0.05 | 28 | 2 | -1
S=c1nc(-c2ccccc2Cl)n(Cc2cccnc2)c2c1CCCC2 | 1.5 | x | x | -2
Cc1ccccc1Cn1nc(C)c(NC(=O)c2noc3c2CCc2ccccc2-3)c1C | -1.6 | 23 | 3 | 5.2*
CC(C)CC(=O)Nc1cccc(NC(=O)CC(C)C)n1 | 0.4 | x | x | 0
COc1cccc(/C=C2/SC(=S)N(CC(=O)Nc3nnc(C)s3)C2=O)c1 | 0.67 | x | x | 8.8*
Cc1nn(Cc2ccccc2)c(C)c1NC(=O)c1cccs1 | 0.98 | x | x | 0
CN(C)c1ccc(C(=O)OCc2ccccc2)cc1 | -0.71 | -3 | 43* | 3
O=C(COC(=O)c1ccc2ccccc2c1)NCCCc1ccccc1 | -0.54 | x | x | -1
CCOC(=O)c1c(NC(=O)CSc2nnc(Cc3ccccc3)o2)sc(C)c1C | -0.64 | -13 | -2 | -4
Cc1nn(Cc2ccccc2)c(C)c1NC(=O)c1cc(-c2cccs2)on1 | -1.3 | 2 | 0 | 4.8*
c1ccc(OCc2nnnn2-c2ccccc2)cc1 | 1 | x | x | 0
Cc1cccc(NC(=O)c2ccc(N3CCCCC3)c([N+](=O)[O-])c2)n1 | -2 | x | x | 3
CCOc1ccc(NC(=O)N2CCC(n3c(=O)[nH]c4ccccc43)CC2)cc1 | 3.3 | -16 | 3 | 5.6*
O=C(NNC(=O)c1cccnc1)Nc1cccc2ccccc12 | -0.02 | x | x | 5.7*
CCNc1oc(-c2cccc3ccccc23)nc1C#N | -1.2 | 7 | 11 | 7.3*
Cc1ccc(-n2ncc3c(NCc4ccc5c(c4)OCO5)ncnc32)c(C)c1 | 14* | -32 | 5 | -5
CCn1ncc([N+](=O)[O-])c1C(=O)N1CCCC1 | 1.1 | x | x | 0
